The full list was thinned out, with hits kept by preference.
TbREL1 inh: TbREL1 inhibition, primary screen; inhibition, % at 9.66 µM; P86926; 89,000 compounds, 0.49% hits; TbREL1 RNA ligation, FRET fluorescence;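 active means inhibition above the mean inhibition across all screened compounds plus 3 SD, cut at about 11% in these data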;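 further: 0% = plate median of test wells and 100% = NSC42067 control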
Target sequence (P86926 whole entry, looked up): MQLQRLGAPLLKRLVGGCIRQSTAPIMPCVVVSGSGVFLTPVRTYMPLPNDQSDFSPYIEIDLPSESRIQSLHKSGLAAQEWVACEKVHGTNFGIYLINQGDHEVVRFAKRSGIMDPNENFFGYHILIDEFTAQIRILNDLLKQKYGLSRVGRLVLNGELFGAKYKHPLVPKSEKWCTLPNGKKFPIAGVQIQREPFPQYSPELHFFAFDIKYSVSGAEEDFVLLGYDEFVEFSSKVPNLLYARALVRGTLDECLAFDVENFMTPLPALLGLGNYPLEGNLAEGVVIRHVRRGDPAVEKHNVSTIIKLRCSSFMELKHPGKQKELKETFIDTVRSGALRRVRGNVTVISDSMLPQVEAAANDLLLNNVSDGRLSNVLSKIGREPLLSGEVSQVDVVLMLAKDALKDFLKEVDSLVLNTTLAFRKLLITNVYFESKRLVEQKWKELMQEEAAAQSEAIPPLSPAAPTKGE
TbREL1 conf: TbREL1 inhibition, confirmation; shares compounds with TbREL1 inh; TbREL1 RNA ligation, FRET fluorescence; inhibition, % at 9.66 µM; 390 compounds, 37% hits; AID 1117282;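 active means mean inhibition across replicates above a set limit taken from the earlier primary screen, cut at about 11% in these data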;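 further: 0% = REL1 with substrate and DMSO and 100% = REL1 plus control inhibitor NSC42067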
Numbers without * were called inactive.

SMILES	TbREL1 inh	others
COC(=O)C1=C(C)N(Cc2ccccc2C(F)(F)F)C(=NCc2ccccc2)NC1CCc1ccccc1 (stereo not given)	21*	TbREL1 conf=20*
CC(=O)Nc1ccc(/C=C/COC(C)=O)cc1C	-1
O=C(NCc1cccnc1)O[C@H]1CC[C@@]23CCCN2C(=O)CCC[C@H]3C1	5
CCCC1CCC2(CCCN2CCOC(=S)NCc2cccc(C)c2)CC1 (stereo not given)	0
CC1CCN(C2CCN(S(=O)(=O)c3ccc(F)cc3)CC2)CC1	7
Cc1ccccc1CNC(=O)CN1CCCc2ccccc21	0
COc1cccc(C(=O)NCCN2C(=O)C3C4C=CC(C4)C3C2=O)c1 (stereo not given)	-3
Cc1ccc(-n2c(SCC(=O)Nc3ccc4c(c3)OCCO4)nnc2-c2cnccn2)cc1	3
COc1ccc(-n2c(SCC(=O)N(CC(C)C)CC(C)C)nnc2-c2ccncc2)cc1	-2
CCOC(=O)c1cccc(NC(=O)CN(C)S(=O)(=O)c2ccco2)c1	-1
COC(=O)C1=C(C)N(Cc2ccccc2)C(=NCC(C)C)N[C@H]1c1cccc(F)c1	6
Clc1nssc1=Nc1nncs1	18*	TbREL1 conf=19*
COC(=O)c1ccc(N2C(=O)CC(Sc3n[nH]c(C)n3)C2=O)cc1 (stereo not given)	3
c1ccc(-c2ccccc2OCCOCCN2CCCCC2)cc1	3
O=C(C1CCCN(S(=O)(=O)c2ccc([N+](=O)[O-])cc2)C1)N1CCN(Cc2ccccc2)CC1 (stereo not given)	1
Cc1ccc(NC(=O)C2CCCN(c3nnc(-n4cccc4)s3)C2)cc1C (stereo not given)	3
Nc1ccc(-c2nc3ccc(N)cc3[nH]2)cc1	18*	TbREL1 conf=36*
N#Cc1ccccc1NC(=S)Nc1ccc(F)cc1	3
CCN(C(=O)COC(=O)c1cc([N+](=O)[O-])ccc1N1CCCCC1)C1CCS(=O)(=O)C1 (stereo not given)	11*	TbREL1 conf=2
COC(=O)C1=C(C)N(Cc2ccccc2C(F)(F)F)C(=NCc2ccc(C(F)(F)F)cc2)NC1c1cccc(F)c1 (stereo not given)	14*	TbREL1 conf=22*
O=C(O)c1ccccc1-c1ccc(/C=C/c2cc(C(F)(F)F)[nH]c(=O)n2)o1	-15
COc1ccc(N2CCN(CCCNC(=O)Cc3ccc(C(F)(F)F)cc3)CC2)cc1	-4
CCCCn1cnc2c(oc3ccccc32)c1=O	3
O=C(CN1CCOCC1)Nc1ccc2c(c1)OCCO2	12*	TbREL1 conf=5
COCCOC(=O)C1=C(C)N(Cc2ccccc2)C(=O)NC1c1cccc(OC)c1OC (stereo not given)	-1
SMILES	TbREL1 inh	others
COC(=O)C1=C(C)N(Cc2ccccc2C(F)(F)F)C(=NCC2CC2)NC1c1ccc(C(F)(F)F)cc1 (stereo not given)	10
Nc1scn[n+]1Cc1cccc2cccnc12	2
CCCCCCSc1cc(-c2nc3ccc(Cl)cn3c2NC2CCCCC2)ccc1OC	-2
C#CCOCCOCCOCCNc1nc(N2CCOCC2)nc(N2CCN(C(=O)[C@H](CCCCN)n3cc(CCC(=O)O)nn3)CC2)n1	1
Cn1c(N)c(C(=O)CSc2nnc(C3CC3)n2Cc2ccccc2)c(=O)[nH]c1=O	-3
CCCCCc1ccc(NC(=O)O[C@@H]2CC[C@@]34CCCN3C(=O)CCC[C@H]4C2)cc1	-3
CCn1c(SCC(=O)Nc2ccccc2-c2ccccc2)nnc1-c1ccc(Cl)cc1	-1
COC(=O)C1CCN(C(=O)CN2CCC(C(=O)c3ccc(C)cc3)CC2)CC1	-3
CC(C)(C)NC(=O)[C@H](c1cccnc1)N(C(=O)c1ccco1)c1ccc(C(C)(C)C)cc1	2
O=C(CN1C(=O)CCSc2ccccc21)Nc1ccc(F)cc1F	7
S=C(Nc1cccc(Cl)c1)OCCN1CCCC12CCC(c1ccccc1)CC2 (stereo not given)	-4
CC(C)(N[C@@H](Cc1ccccc1)C(=O)NCCc1c[nH]c2ccccc12)C(=O)NC1CCCCC1	-6
Cn1cccc1CC(=O)NN=C/C=C\c1ccco1	67*	TbREL1 conf=2
Oc1ccc(/C=N/N(Cc2ccccc2)c2ccccc2)c(O)c1O	-4
Cc1nc(N2CCN(C(=O)COc3ccccc3C)CC2)c2c3c(sc2n1)CCCC3	8
COc1ccc(-c2noc(CN(C)Cc3ccccc3)n2)cc1	-2
c1ccc2c(c1)N=C(N1CCN(Cc3ccc4c(c3)OCO4)CC1)c1ccccc1S2	0
CN(C(=O)CSc1ncnc2sccc12)c1c(N)n(Cc2ccccc2)c(=O)[nH]c1=O	12*	TbREL1 conf=2
COC(CNC(=O)[C@H](Cc1ccccc1)NCC(=O)NC1CCCCC1)OC	5
Cc1nc(S/C(=C\c2ccc(-c3ccc(C(=O)O)c(Cl)c3)o2)C(=O)O)n[nH]1	58*	TbREL1 conf=23*
CN(C)CCN(C(=O)c1ccc2c(c1)CCCC2)c1nc2c(F)cccc2s1	2
Nc1ncnc2c1ncn2[C@@H]1O[C@H](C(=O)N[C@@H](CCc2ccccc2)C(=O)N2CCN(C(=O)C(F)(F)F)CC2)[C@@H](O)[C@H]1O	2
COCCCNCCCOc1ccc(Cl)cc1Br	11*	TbREL1 conf=6
O=S(=O)(Nc1nc(-c2ccco2)c(-c2ccco2)s1)c1ccc(F)cc1F	31*	TbREL1 conf=-1
Cn1c(SCC(=O)c2ccc(-c3ccccc3)cc2)nnc1-c1ccco1	3
SMILES	TbREL1 inh	others
COc1ccc2ccccc2c1C=NNC(=O)c1cc(-c2ccc(C)c(C)c2)n[nH]1	7
Cc1cc2cc3c(cc2n2c(SCC(=O)Nc4nc(-c5ccccc5)cs4)nnc12)OCO3	7
COc1cccc(C(=O)Nc2ccccc2F)c1	3
CC(=O)N1CCc2cc(S(=O)(=O)NC3CCN(C(=O)OCc4ccccc4)CC3)ccc21	-1
Cc1ccc(-n2c(SCC(=O)c3ccc(F)cc3)nnc2-c2cccnc2)cc1	1
COc1cc(C(=O)O)ccc1OCc1ccccc1	3
CC(C)CCOC(=O)C1C2C=CC3(CN(Cc4cccs4)C(=O)C13)O2 (stereo not given)	-6
CCC(C)NC(=O)C1CCN(S(=O)(=O)c2cccnc2)CC1 (stereo not given)	2
Cc1ccc2nc(CN(C)C(=O)[C@H](CCc3ccccc3)NC(=O)[C@H]3O[C@@H](n4cnc5c(N)ncnc54)[C@H](O)[C@@H]3O)[nH]c2c1	2
O=C(CN1CCCc2ccccc21)NCc1ccccc1F	-1
O=C(C1CCN(c2ncnc3c2sc2cccc(F)c23)CC1)N1CCN(Cc2ccc(F)cc2)CC1	-5
CCN(CC)CCCNC(=O)c1oc(=O)c2ccccc2c1-c1ccc(C)cc1	2
O=C1CC(N2CCN(S(=O)(=O)c3ccccc3F)CC2)C(=O)N1c1ccccc1F (stereo not given)	11*	TbREL1 conf=-3
CCN(Cc1ccccc1)C(=O)C1C2C=CC3(CN(Cc4ccccc4)C(=O)C13)O2 (stereo not given)	4
O=C(CSc1nnc(Cc2cccs2)n1-c1ccc(Cl)cc1)Nc1ccc(OCc2ccccc2)cc1	-2
COC(=O)C1=C(C)N(Cc2ccccc2C(F)(F)F)C(=NCc2ccc3c(c2)OCO3)NC1c1cccc(F)c1 (stereo not given)	13*	TbREL1 conf=18*
Cc1cc(N2CCC[C@@H]2C)nc2ccccc12	4
Cc1ccc(NC(=O)[C@@H]2CC(=O)O[C@@H]2c2ccccc2)cc1C	3
COc1ccc(-c2cc(-c3nnc(SCC(=O)Nc4ccccc4-c4ccccc4)n3N)[nH]n2)cc1	-1
COc1cc(CNC(=O)C2CC2)ccc1OCc1ccccc1	-1
